Rows were chosen to be rich in hits. Some 6.5% of all compounds tested hit in one or more screens of this group.
HCMV inh = qHTS Assay for inhibitors of the human cytomegalovirus (HCMV) | HFF cells, HCMV-luciferase reporter, 72 h; hits give low values | activity change, negative = inhibition, % at 57.5 µM | 4.5% of 410,000 active | AID 1259415, 2018; in the data active means activity change below about -60%; inconclusive means no clear call, values can overlap the other calls; inactive means above about -39%
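After 16 h attachment at 37C, HFF cells received test compound and HCMV-luciferase (1 PFU/cell); reporter luminescence read 72 h later, data normalized against buffer-only and known inhibitor Salinomycin.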
Vaccinia Venus = qHTS for Stage-Specific Inhibitors of Vaccinia Orthopoxvirus: Venus Reporter Primary qHTS; Potency, µM (titrated, usually from 36.5 µM), hits mostly inhibitors; AID 720580, 2013; Vaccinia virus Venus reporter expression, fluorescence; 0.46% of 330,000 active; calls by dose curve; tested in A549 cells; further: nearly all actives have a fitted effect of over 30% in size
LASV entry inh = qHTS for Inhibitors of binding or entry into cells for Lassa Virus | Potency, µM (highest dose often 37.9 µM), actives largely listed as inhibitors | Lassa virus pseudotype entry inhibition, cell reporter | AID 540256, 2011 | 1.2% of 300,000 active; calls by dose curve; tested in HEK293 cells; further: nearly all actives have a fitted effect of over 50% in size
FMDV inh = High Throughput Screening for Foot and Mouth Disease Virus Antivirals; Potency, µM (doses to about 57.9 µM), actives largely listed as inhibitors; AID 1159524, 2015; FMDV antiviral cell-based qHTS; 1.2% of 410,000 active; calls by dose curve; tested in HEK293T cells; further: read-out not given here; nearly all actives have a fitted effect of over 45% in size
Marburg entry inh = qHTS for inhibitors of binding or entry into cells for Marburg Virus | Marburg virus pseudotyped entry inhibition, cell reporter | 1.8% of 300,000 active | Potency, µM (doses to about 37.8 µM), usual class: inhibitors; calls by dose curve; tested in HEK293 cells
Vaccinia mCherry = qHTS for Stage-Specific Inhibitors of Vaccinia Orthopoxvirus: mCherry Reporter Primary qHTS. 0.63% of 310,000 active. Vaccinia virus mCherry reporter infection, fluorescence. Potency, µM (doses to about 36.5 µM), most hits filed as inhibitors; calls by dose curve; tested in A549 cells; further: nearly all actives have a fitted effect of over 35% in size
Numbers stand for hits; n = inactive; u = inconclusive; x = not tested or not shown; [ ] = dose if it differs, or a comment.

SMILES	HCMV inh	Vaccinia Venus	LASV entry inh	FMDV inh	Marburg entry inh	Vaccinia mCherry
O=C(Nc1ccc2c(c1)OCO2)C1C=CC(Br)O1 (stereo not given)	x	x	x	x	n	x
COc1ccc(-c2csc3ncnc(N4CCN(c5ccc(OC)cc5)CC4)c23)cc1	n	x	x	u	x	x
CN(c1ccccc1)S(=O)(=O)c1ccc(C(=O)NCC(c2ccco2)N2CCCCC2)cc1 (stereo not given)	-63	x	x	u	x	x
COc1cccc(NC(=O)CSc2nnc(-c3cc(C)n(-c4ccccc4)c3C)o2)c1	x	n	n	13µM	u	n
CCOC(=O)Cc1c(C)nc2c(-c3cccc(Br)c3)cnn2c1C	-75	n	u	n	n	n
COc1ccc(OCC(=O)Nc2ccc3c(c2)nc(CCN2CCC(C)CC2)n3C)cc1	n	x	x	n	x	x
CC(=O)Nc1ccc(S(=O)(=O)Nc2cccc3cccnc23)cc1	-82.8	n	x	n	n	n
COc1cccc(CNC(=O)c2ccc(CS(=O)Cc3ccc(Cl)cc3)o2)c1 (stereo not given)	n	n	n	n	x	n
CCOc1ccc(NC(=O)c2cccc3ccccc23)cc1	n	x	x	n	x	x
O=C(Nc1ncc([N+](=O)[O-])s1)c1ccc2c(c1)OCO2	-93	n	u	3.2µM	1.6µM	n
CCOC(=O)c1c(C)[nH]c(C(=O)N/N=C/c2cc([N+](=O)[O-])ccc2O)c1C	n	n	6.5µM	n	u	n
COc1cc(C2C(=O)N(C3CCCCC3)CC(=O)N2CCC2=CCCCC2)ccc1OC(C)C (stereo not given)	n	n	n	n	x	n
CN(C)C(=O)CSc1nnc(-c2cc(-c3cccs3)nc3ccccc23)o1	n	5µM	n	n	u	x
O=[N+]([O-])c1ccc(O)c(/C=N/n2c(-c3ccccc3)n[nH]c2=S)c1	n	n	n	n	n	n
CN(C)C(=O)C(CCN1CCC(O)(c2ccc(Cl)cc2)CC1)(c1ccccc1)c1ccccc1	n	n	4.1µM	n	4.1µM	n
CCC1CCCCN1S(=O)(=O)c1cc2c(cc1C)NC(=O)CO2 (stereo not given)	n	n	n	n	x	n
O=C1C(=O)N(c2ccccc2)C(c2ccccc2[N+](=O)[O-])/C1=C(\O)c1ccccc1 (stereo not given)	n	n	n	n	n	n
O=C1CCN(Cc2cccn2-c2ccccn2)CCN1Cc1ccccc1C(F)(F)F	x	n	x	n	x	n
Cc1nc(SCC(=O)Nc2cccc(Cl)c2)n[nH]1	n	n	n	n	n	n[1.46 µM]
CCO[C@H]1OC(C(=O)N2CCN(Cc3ccccc3)CC2)=C[C@@H](c2ccc(C(F)(F)F)cc2)[C@@H]1CCCO	-86	u	x	n	x	n
COc1ccc(-c2nc3cnc(N4CCNCC4)nc3n(C3CC3)c2=O)cc1	x	x	x	n	x	x
O=C1C(=O)c2ccccc2C(O)=C1CC=C(Cl)Cl	-95	n	3.2µM	u	u	u
O=Cc1cccc(C=O)c1	x	n	x	x	x	n
COc1cccc(Cn2c(=O)cnc3cnc(OCc4ccccc4)nc32)c1	x	x	x	n	x	x
CCCN(CCC)C(=O)CSc1nc2n[nH]c(C)c2c(=N)n1-c1ccc(OCC)cc1	x	u	11µM	n	u	x
SMILES	HCMV inh	Vaccinia Venus	LASV entry inh	FMDV inh	Marburg entry inh	Vaccinia mCherry
COc1ccc(NS(=O)(=O)c2cccc(NC(=O)C34CCC(CC3)C4)c2)cc1	-64	n	12µM	n	u	n
CCCn1c(SCc2nc(-c3ccc(OC)c(OC)c3)no2)nnc1-c1ccccc1	n	n	n	n	5.6µM	n
O=C1CC(c2ccc(F)c(Br)c2)C2=C(CCCC2=O)N1 (stereo not given)	-102	n	n	u	n	n
CCCn1c(C)cc(C(=O)Cn2nnc3ccccc3c2=O)c1C	n	n	u	n	14µM	n
COC(=O)c1c(C)[nH]c(C(=O)COc2ccc3ccc(=O)oc3c2)c1C	n	x	x	n	x	x
COc1ccc(N)c2c1C(=O)c1ccccc1C2=O	n	n	u	n	n	n

Screens as filed in PubChem BioAssay.
